An excerpt weighted towards active compounds, which were near 2.2% of everything screened.
FUS suppressor – rescues growth of FUS-expressing yeast; S. cerevisiae FUS-expressing, growth rescue, OD600, 24 h; Potency, µM (top dose mostly 76.6 µM), actives largely listed as activators; 390,000 compounds, 0.24% hits; note: nearly all actives have a fitted effect of over 55% in size
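Absorbance at 600 nm, taken 24hr after compound addition, measured rescue of FUS-yeast growth at 30C. Induction used 2% galactose with seeding at OD 0.005. Controls: CP55940 from 92uM final, DMSO only.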
aSyn yeast inh – inhibitors of alpha-synuclein toxicity in yeast | AID 652106 | 370,000 compounds, 0.14% hits | Potency, µM (titrated, usually from 46.1 µM), actives largely listed as activators | Yeast expressing alpha-synuclein, growth rescue, BacTiter-Glo, 24 h; note: nearly all actives have a fitted effect of over 65% in size
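Galactose-induced alpha-syn yeast (OD600=0.02, raffinose-pregrown) + pinned cpd, 24 hr, 30 deg C; growth by BacTiter-Glo luminescence. Growth restoration scores as activation.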
TDP-43 yeast inh – TDP-43 toxicity inhibition in yeast | 410,000 compounds, 1.8% hits | Potency, µM (highest dose often 46.1 µM), actives largely listed as activators | TDP-43 expressing yeast growth rescue, BacTiter-Glo, 24 h | AID 652104; note: nearly all actives have a fitted effect of over 50% in size
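Yeast cells expressing TDP-43 under galactose induction are exposed to compounds for 24 hr at 30 deg C. BacTiter-Glo luminescence measures growth, so protective compounds score as activators.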
Abeta rescue – A-beta toxicity reversal in yeast. AID 1347071. 410,000 compounds, 0.063% hits. yeast expressing A-beta42, growth rescue, OD600, 48 h; response scale: 0% DMSO, 100% iron-clioquinol control. Potency, µM (highest dose often 46.1 µM), hits mostly activators; note: nearly all actives have a fitted effect of over 55% in size
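Growth rescue measured by 600 nm absorbance after 48 h yeast culture at 30 C with compound. Values normalized between DMSO and an equimolar ferric chloride plus clioquinol control.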
Mito fusion act – blocks mitochondrial division or promotes mitochondrial fusion. S. cerevisiae fusion-defective mutant growth rescue, CellTiterGlo 48 h. Potency, µM (top dose mostly 46.1 µM), hits mostly activators. 320,000 compounds, 0.23% hits; note: nearly all actives have a fitted effect of over 45% in size
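Read-out: ATP-based luminescence (CellTiterGlo, 10 min ambient) reporting growth of fusion-defective ts yeast after 48 hours at 37C on glycerol/ethanol YPEG medium in the presence of compound.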
Numbers stand for hits; n = inactive; u = inconclusive; x = no result given; ! = not confirmed by another sample; [ ] = another dose, or the depositor's remark. Calls come from the whole dose curve; as a rule, active = well fitted curve in the direction sought with a large enough effect; inconclusive = small, poorly fitted or top-dose-only effect, or another doubt; inactive = no such curve, though single readings can be large; an effect the other way counts as inactive or inconclusive.

SMILES	FUS suppressor	aSyn yeast inh	TDP-43 yeast inh	Abeta rescue	Mito fusion act
COc1ccccc1CCN1COc2c(cc3c(C)c(C)c(=O)oc3c2C)C1	n	x	n	n	x
Cn1c(=O)c(S(=O)(=O)C(C)(C)C)c(O)c2ccccc21	x	n	2.82µM	n	n
OC(c1ccccc1)c1nc(-c2cc3ccccc3o2)cs1 (stereo not given)	n	n	14µM	n	x
CCc1c(-c2ccccc2)nc2ccccc2c1C(=O)NCc1ccc(C)cc1	u	x	35.5µM	n	x
COc1ccc(CNc2cc(-c3ccc(OC)cc3)nc3nncn23)cc1	n	x	14µM	n	x
CCN(CC)C(=O)CSc1nc(N)c(C(=O)Nc2ccc(OC)cc2)s1	x	n	n	n	n
O=C(NCC(c1cccs1)S(=O)(=O)c1ccccc1)c1ccc(C(F)(F)F)cc1 (stereo not given)	n	x	n	n	x
Cc1cccc(N(CC(=O)NCCSCc2ccccc2)S(=O)(=O)c2ccccc2)c1C	n	x	n	n	x
CCc1ccc(OCC(=O)NNC(=O)c2cnccn2)c(Br)c1	n	u	25µM	25µM	n
N#Cc1c2n(c3c(=O)n(Cc4ccccc4)cnc13)CCCC2	n	n	n	n	n
CCOc1ccc(C(=O)Nc2ccc(S(=O)(=O)Nc3nc(C)cc(C)n3)cc2)cc1OC	u	x	n	n	x
CCCOc1ccc(C(=O)NNC(=S)NC(=O)c2ccco2)cc1	n	n	6.3µM	n	n
CN1C(=O)[C@@](O)(c2cccn2C)c2cc(Cl)ccc21	n	x	x	x	x
O=[N+]([O-])c1nn(-c2ccc(Cl)cc2)n(O)c1=NCc1ccncc1	n	n	11.2µM	n	n
COc1ccc([C@H]2CC(=O)C=C(c3cccc(OC)c3OC)C2)cc1OC	n	n	22µM	u	n
Cc1ccc(C(=O)C2CCN(CC(=O)N3CCOCC3)CC2)cc1	n	x	x	x	x
c1ccc2c(CCc3c[nH]c4ccccc34)ccnc2c1	x	n	x	x	x
CCC(O)c1cc2c(cc1NC(=O)c1cccc(Br)c1)OCCO2 (stereo not given)	n	n	12.6µM	n	x
CNc1cc(C)c(C#N)c2nc3ccccc3n12	n	n	u	n	n
CCC(O)c1cc2c(cc1NC(=O)c1cccs1)OCCO2 (stereo not given)	n	n	n	n[9.22 µM]	n
COc1cccc(-n2c(SCc3cccc(C)c3)nc3c([nH]c4ccccc43)c2=O)c1	n	u	n	n	x
O=C(Nc1ccccn1)c1ccc(Br)s1	n	n	6.31µM	n	n
Cc1cccnc1NC(=O)Nc1cccs1	n	n	5µM	n	n
COc1cc(/C=C/c2cncc(/C=C/c3cc(OC)c(OC)c(OC)c3)c2)cc(OC)c1OC	x	n	x	x	x
O=S(=O)(Nc1c(Br)cc(Br)c2cccnc12)C1CCCCC1	x	n	x	x	x
SMILES	FUS suppressor	aSyn yeast inh	TDP-43 yeast inh	Abeta rescue	Mito fusion act
CN(Cc1nc(-c2ccc(Cl)cc2)no1)S(=O)(=O)c1ccccc1	n	x	35.5µM	n	x
Cc1ccc(CSc2cn(CC(=O)N3CCCC3)c3ccccc23)cc1	u	x	22µM	n	x
Fc1ccc(CNc2ccn3nc(-c4ccccc4)cc3n2)cc1	u	n	18µM	u	x
COCCNc1nc2cc(-c3ccccc3C)sc2c(=O)n1C	u	n	n	n	x
CCc1ccccc1NC(=O)c1cc2sccc2n1C	n	n	13µM	n	n
Cc1ccccc1Cn1nnc(-c2ccc3c(c2)OCO3)n1	n	n	n	n	n
Cc1ccc(SCC(=O)O/N=C(\N)c2cccnc2)cc1	n	n	10µM	n	n
COc1ccc2c(c1)c1c(c(=O)n(Cc3ccccc3)c(=O)n1CC(=O)NCc1ccccc1Cl)n2C	n	x	n	n	x
O=C(Cc1ccc(Cl)cc1)NCC(c1cccs1)S(=O)(=O)c1ccc(F)cc1 (stereo not given)	u	x	35.5µM	n	x
COc1cc(CNn2c(C)n[nH]c2=S)cc(Br)c1OCc1ccc(F)cc1	n	n	35µM	n	u
CCC(C)C(NC(=O)C1CCC(C)CC1)C(=O)NCc1ccco1 (stereo not given)	n	n	n	n	35.5µM
Cn1c(COc2ccc(Cl)cc2)nnc1SCc1ncc(-c2ccccc2)o1	u	u	22.4µM	n	n
CCN(CC)c1nc(-c2ccc(C(C)(C)C)cc2)nc2ccccc12	n	x	n	n	x
O=C(NNc1nc2cc3c(cc2s1)OCO3)c1ccccc1	n	n	n	n	n
CCNC(=S)NNC(=O)c1cnccn1	n	x	x	x	x
CCN(C(=O)C1CCCN(c2ncnc3c2nc2n3CCCCC2)C1)c1cccc(Cl)c1 (stereo not given)	u	n	25.1µM	n	n
CCn1c(-c2csc3c2CCC(C)C3)n[nH]c1=S (stereo not given)	x	n	11µM	n	n
COc1ccc(-n2ncc(C(=O)NCc3ccc4c(c3)OCO4)c2C2CCN(C(=O)OC(C)(C)C)CC2)cc1	31.6µM	x	n	n	x
O=C(CCSCc1cccc(Cl)c1)NCCc1ccc(Cl)cc1	n	n	11.2µM!	n	n
O=C1c2cc3c(cc2CCC1c1ccc2c(c1)OCO2)OCO3 (stereo not given)	n	n	16µM	n	x
CCCN(C(=O)COc1cc(=O)n(CC)c2ccccc12)c1ccc(C(C)C)cc1	u	x	22µM	n	x
CCOc1cc(-c2c(C#N)c(N)nc3c2CCc2ccccc2-3)ccc1O	n	n	n	n	n
O=C(CC(=O)c1ccccc1O)c1cccc(F)c1	x	12.6µM	n	n	n
CCOC(=O)N/C(N)=N/c1nc2ccccc2s1	n	x	11.2µM	n	n
COc1ccc([C@@H]2CC=C(C(=O)O)[C@H](c3ccc(Cl)cc3)N2S(=O)(=O)c2ccccc2C)cc1	u	n	18µM	n	n
SMILES	FUS suppressor	aSyn yeast inh	TDP-43 yeast inh	Abeta rescue	Mito fusion act
COc1cc(/C=C/c2ccc3cccc(O)c3n2)cc(OC)c1OC	n	n	n	n	n
Cc1cnc(CNc2nc3cc(-c4ccccc4C)sc3c(=O)n2C)cn1	n	n	35µM	n	x
COc1cc(OC)cc(C(=O)NC(=S)NNC(=O)c2cnccn2)c1	n	3.5µM	u	n	n
Cc1ccc(-n2c(=O)c3ccc(C(=O)NCc4ccco4)cc3n(Cc3ccc(Cl)cc3)c2=O)cc1	n	x	n	n	x
CCN1C(=O)C(Cc2nc3ccccc3c(=O)n2-c2ccc(OC)cc2)c2ccccc21 (stereo not given)	n	x	n	n	x
COc1ccccc1-c1c(C#N)c(N)nc2c1CCc1ccccc1-2	u	n	20µM	n	u
O=C1C(Cl)=C(Nc2ccccc2O)C(=O)N1c1ccccc1	n	n	35µM	n	n
COc1ccc(S(=O)(=O)N2CCC(C(N)=O)CC2)c2ccccc12	n	n	n	n[9.22 µM]	n
CC[C@H]1C(c2ccc(F)cc2)=NN(c2ccccc2)[C@@H]1CO	n	n	11.2µM	u	x

Assay outcomes from PubChem BioAssay.
